# Experimental data reported in PubChem BioAssay (Tox21).
# Where “and” joins values, the source holds several entries; their conditions need not be identical. Equal values may be shown once. Records with an inconclusive call do not appear. Entries that show only a call come without a potency. Calls of active or inactive are those of the source. Calls come from the whole dose curve; as a rule, active = well fitted activation curve with a large enough effect; inconclusive = small, poorly fitted or top-dose-only effect; inactive = flat fitted curve, though single readings scatter. Residues, ends and D or L forms follow the SMILES beside them.
# Assay: qHTS assay to identify small molecule phospholipidosis (PLD) inducers (AID 1259344)
# Details: HepG2 phospholipidosis, LipidTOX Red imaging, 24 h; series mostly up to 38.3 µM
# Method in brief: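 Image-based: LipidTOX Red pit count/intensity per well and per cell; HepG2, 24 h compound at 37 C, PFA fixation, Hoechst counterstain.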
SMILES,PLD induction,Potency
Nc1c(CC(=O)O)cccc1C(=O)c1ccccc1,-2.85% [at 7.66 µM] (inactive) and -2.33% [at 7.66 µM] (inactive),–
COc1c(O)cc2c(c1O)[C@@H]1O[C@H](CO)[C@@H](O)[C@H](O)[C@H]1OC2=O,–,inactive
O=C(O)c1cc(O)c2c(c1)[C@H]([C@H]1c3cc(C(=O)O)cc(O)c3C(=O)c3c(O[C@@H]4O[C@H](CO)[C@@H](O)[C@H](O)[C@H]4O)cccc31)c1cccc(O[C@@H]3O[C@H](CO)[C@@H](O)[C@H](O)[C@H]3O)c1C2=O,–,inactive
NC(=O)c1cc[n+](CC2=C(C(=O)O)N3C(=O)[C@@H](NC(=O)C(c4ccccc4)S(=O)(=O)[O-])[C@H]3SC2)cc1 (stereo not given in full),–,inactive
OCl,–,inactive
C[S+](C)CCC(N)C(=O)O (stereo not given),–,inactive
CC(=O)Oc1cc(C(F)(F)F)ccc1C(=O)O,–,inactive
CN(Cc1ccccc1)Cc1ccccc1,–,inactive
CC12CCC(C1)C(C)(C)C2=O (stereo not given),–,inactive
CCOC(=O)COc1ccc2c(=O)cc(-c3ccccc3)oc2c1,–,inactive
CCN(CC)CC#CCOC(=O)C(O)(c1ccccc1)C1CCCCC1 (stereo not given),–,inactive
COc1cc(NS(C)(=O)=O)ccc1Nc1c2ccccc2nc2ccccc12,–,inactive
C(=C\c1ccncc1)/c1ccccc1,–,inactive
CC(C)[C@H](NC(=O)[C@H](CC(=O)O)NC(=O)[C@H](CCCCN)NC(=O)[C@@H](N)CCCN=C(N)N)C(=O)N[C@@H](Cc1ccc(O)cc1)C(=O)O (H-RKDVY-OH),–,inactive
O=C(O)c1ccccn1,–,inactive
